Results as given in PubChem BioAssay (NCI).
Compounds without any hit were thinned out: in the full panel of roughly 79,000, 15% have a hit. A number with no mark means an inactive call. Cut-off read from the data, not from the text of the source: active = growth inhibition above about 70%; inactive = the rest.

Assay: NCI Yeast Anticancer Drug Screen. Data for the mlh1 rad18 strain (AID 175)
Conditions: S. cerevisiae mlh1 rad18 strain growth inhibition; at 50.0 µM; stronger effect = higher value
Method in brief: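 Genetically defined yeast (DNA repair-deficient) exposed to compounds; growth inhibition determined relative to vehicle.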
With `C/C(=N/NC(N)=O)C(=O)O` the growth inhibition was 13.7%.
Molecule `CCN1CSC(=S)N(Cc2ccccc2)C1` has a growth inhibition of 32.6%.
For `O=C=Nc1ccc(Cl)c(Cl)c1`, the growth inhibition was -19.1%.
`CCOC(=O)NC(Nc1cccc(F)c1)(C(F)(F)F)C(F)(F)F` showed a growth inhibition of 4.9%.
In the case of `CC(=O)Nc1ccc(NC(=O)Nc2cccc(Cl)c2C)cc1`, the growth inhibition is reported as 5.3%.
`CCN(CC)C1=Nc2ccccc2N(c2ccccc2)C(SC)=C1` showed a growth inhibition of 14.5%.
`O=C(N/N=C\c1ccc(Cl)cc1Cl)c1ccc(F)cc1` gave a growth inhibition of -4.1%.
For `Cc1ccc(N=Nc2c(C)nc(N)nc2C)cc1`, the growth inhibition was -6.55%.
For `CCCOC1CC(C)C(O)C(C)C1` (stereo not drawn), the growth inhibition was 15.5%.
Work on `COc1cc(C2C3=C(COC3=O)OC(C)(C)Oc3cc4c(cc32)OCO4)cc(OC)c1O` (stereo not drawn) yielded a growth inhibition of 0%.
In the case of `O=C(O)c1cc(=O)c2[nH]c3ccccc3c2s1`, the growth inhibition is reported as 7.95%.
`O=C(O)CCCC1(CCCC(=O)O)OCCO1` gave a growth inhibition of -2.8%.
`CC(C)(C)C1CCC2c3c([nH]c4ccccc34)C3C(=O)N(c4ccc(Cl)cc4)C(=O)C3C2C1` (stereo not drawn) gave a growth inhibition of -13.2%.
In the case of `Cc1cc(C)c(C(C=O)c2ccccc2)c(C)c1` (stereo not drawn), the growth inhibition is reported as 4.45%.
`COC(=O)c1cc(Cl)ccc1NC(=O)C1CCCCC1` gave a growth inhibition of 36%.
Molecule `CCOC(=O)NC(CC)CO` (stereo not drawn) has a growth inhibition of -6.9%.
`O=C(C(c1ccccc1)C(C(=O)N(Cc1ccccc1)Cc1ccccc1)c1ccccc1)N(Cc1ccccc1)Cc1ccccc1` (stereo not drawn) showed a growth inhibition of 28.3%.
`CN1C(=O)C(=O)N2c3ccc(Cl)cc3C3(c4ccccc4)N=CC12O3` (stereo not drawn) showed a growth inhibition of -3.1%.
`Nc1ccc2c(=O)[nH][nH]c2c1` gave a growth inhibition of -9.2%.
In the case of `NC(=O)c1cc(Br)ccc1O`, the growth inhibition is reported as 17.2%.
With `Cn1nc(C(=O)NN)c(=O)[nH]c1=O` the growth inhibition was 16.9%.
With `OC(CSCc1ccccc1)c1ccccc1` (stereo not drawn) the growth inhibition was 3.1%.
In the case of `CC(=O)NC1C(SC(=O)NCCCl)OC(COC(C)=O)C(OC(C)=O)C1OC(C)=O` (stereo not drawn), the growth inhibition is reported as -4.3%.
